Drawing on PubChem BioAssay (NCI), this text covers growth for 8 compounds.

Some test systems named below: DU-145 prostate; MALME-3M melanoma; MDA-MB-231 breast; RXF 393 renal; SF-268 CNS; SF-295 CNS; SF-539 CNS; UACC-257 melanoma; M14 melanoma; HCT-15 colon; HT29 colon; SNB-75 CNS; SNB-19 CNS; U251 CNS; PC-3 prostate; SK-MEL-5 melanoma; UACC-62 melanoma; LOX IMVI melanoma; SK-MEL-28 melanoma.
Holding throughout (assay): NCI-60 one-dose screen, 48 h (100 = growth as untreated, 0 = no growth, -100 = all killed)
What all share (settings): 10 µM unless noted

This is part of a sample that, as a whole, favours compounds with a hit. Of some 83,000 tested, about 20% had one in any assay.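 Compound tested at a single concentration for 48 hours in 96-well plates; a percent growth value below 10 was scored as active.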 Unmarked numbers belong to inactive results. The source made the active and inactive calls.

With `Cc1cn(-c2nc3c(c(NCc4ccccc4)n2)COCC3)c2cccc(C(N)=O)c12`, the growth in the test with DU-145 prostate was 87.6% [0.5 µM]; with MALME-3M melanoma, 82.9% [0.5 µM]; in the test on MDA-MB-231 breast, 58.5% [0.5 µM]; in the test on RXF 393 renal it was 43.6% [0.5 µM]; in the test on SF-268 CNS, 76.9% [0.5 µM]; in the test with SF-295 CNS, 36.1% [0.5 µM]. Also, the growth in the test on SF-539 CNS is 84.6% [0.5 µM]; in the test on UACC-257 melanoma, 68.1% [0.5 µM]; in the test with M14 melanoma it was 55.2% [0.5 µM]; in the test with HCT-15 colon, 81.9% [0.5 µM]; with HT29 colon it was 63.4% [0.5 µM]; in the test on SNB-75 CNS, 107% [0.5 µM]. Further, the growth was 97.4% [0.5 µM] in the test with SNB-19 CNS; 93.5% [0.5 µM] with U251 CNS; 83.8% [0.5 µM] with PC-3 prostate; -20.3% [0.5 µM] (active) in the test on SK-MEL-5 melanoma; 44.3% [0.5 µM] with UACC-62 melanoma; 16.3% [0.5 µM] in the test on LOX IMVI melanoma. In the test with SK-MEL-28 melanoma, the growth is 96.5% [0.5 µM].

Turning to `O=[N+]([O-])c1ccc(NS(=O)(=O)c2cc(Cl)ccc2Cl)c2ccccc12`, the growth with DU-145 prostate was 73%; in the test with MALME-3M melanoma, 43.2%; with MDA-MB-231 breast, 71%; in the test on RXF 393 renal it was 42.6%; in the test on SF-268 CNS, 47.9%; with SF-295 CNS it was 37.7%. Moreover, the growth in the test on SF-539 CNS was 44.9%; in the test with UACC-257 melanoma it was 33.7%; in the test with M14 melanoma, 45.4%; with HCT-15 colon, 54.2%; with HT29 colon it was 59.4%; with SNB-75 CNS, 60.6%. The growth in the test on SNB-19 CNS was 60.1%; in the test with U251 CNS it was 67.1%; in the test with PC-3 prostate, 54.7%; in the test with SK-MEL-5 melanoma, 14%; in the test with UACC-62 melanoma, 17.1%; in the test with LOX IMVI melanoma it was 56.4%. The growth with SK-MEL-28 melanoma was 35.4%.

For the compound `CCNC(=O)Oc1ccc(/C(=C(/CC)Cc2ccccc2)c2ccc(OCCN3CCOCC3)cc2)cc1`, the growth was 73.9% in the test on DU-145 prostate; 81.1% in the test with MALME-3M melanoma; 71.4% with MDA-MB-231 breast; 42.7% in the test with RXF 393 renal; 43.7% with SF-268 CNS; 68.7% in the test on SF-295 CNS. The growth was 77.2% with SF-539 CNS; 79.4% in the test with UACC-257 melanoma; 41.6% with M14 melanoma; 39.4% with HCT-15 colon; 28.6% in the test on HT29 colon; 70.2% with SNB-75 CNS. For the same compound, the growth with SNB-19 CNS was 76.7%; with U251 CNS it was 52.8%; with PC-3 prostate, 20.2%; in the test with SK-MEL-5 melanoma it was 39.5%; in the test on UACC-62 melanoma, 73.2%; in the test on LOX IMVI melanoma, 50.4%. In the test with SK-MEL-28 melanoma, the growth was 80.6%.

In the case of `COc1ccccc1S(=O)(=O)Nc1ccc2c3c(cc(-c4ccoc4)nc13)C(=O)N2C`, the growth in the test with DU-145 prostate is 86.5%; in the test with MALME-3M melanoma, 71.3%; in the test on MDA-MB-231 breast, 62.8%; in the test on RXF 393 renal, 85.3%; in the test on SF-268 CNS, 84.1%; in the test on SF-295 CNS, 56.9%. Besides, the growth was 63.2% in the test with SF-539 CNS; 58.7% in the test with UACC-257 melanoma; 53.1% in the test with M14 melanoma; 66.6% with HCT-15 colon; 43.8% with HT29 colon; 16.6% with SNB-75 CNS. In addition, the growth with SNB-19 CNS was 75.9%; in the test on U251 CNS, 77.9%; in the test on PC-3 prostate, 66.9%; with SK-MEL-5 melanoma, 56.6%; with UACC-62 melanoma it was 38.3%; with LOX IMVI melanoma it was 51.9%. In addition, in the test with SK-MEL-28 melanoma, the growth is 75.6%.

On to `CN1C(=O)C2(SCC(C(=O)NCC(=O)OC(C)(C)C)N2C(=O)C2CCCCC2)c2ccccc21` (configuration not stated), for which the growth with DU-145 prostate was 105%; in the test on MALME-3M melanoma, 101%; with MDA-MB-231 breast, 100%; in the test with RXF 393 renal, 105%; in the test with SF-268 CNS, 96.7%; with SF-295 CNS, 96.9%. The growth with SF-539 CNS was 99.8%; with UACC-257 melanoma, 92.7%; in the test with M14 melanoma, 100%; with HCT-15 colon, 96.6%; with HT29 colon it was 87.6%; with SNB-75 CNS, 80.4%. For the same compound, the growth with SNB-19 CNS is 99.2%; in the test with U251 CNS, 92%; with PC-3 prostate it was 94.6%; in the test on SK-MEL-5 melanoma it was 98.2%; with UACC-62 melanoma, 91.8%; in the test with LOX IMVI melanoma, 94.9%. The growth with SK-MEL-28 melanoma is 103%.

`COc1ccc(/C=N/C2=NNC(C)(c3ccccc3O)N2C(Cc2c[nH]c3ccccc23)C(=O)O)cc1` (configuration not stated): the growth with DU-145 prostate is 58.9%; in the test with MALME-3M melanoma, 12.9%; with MDA-MB-231 breast it was 28.8%; with RXF 393 renal, 35.5%; in the test on SF-268 CNS, 40.2%; with SF-295 CNS it was 35.3%. The growth is 45.2% in the test with SF-539 CNS; 23.5% in the test on UACC-257 melanoma; 10.8% in the test with M14 melanoma; 39.7% with HCT-15 colon; 5.86% (active) with HT29 colon; 32.5% with SNB-75 CNS. The growth is 27.8% with SNB-19 CNS; 21% in the test with U251 CNS; 23.8% in the test with PC-3 prostate; -78.3% (active) in the test with SK-MEL-5 melanoma; 17.7% in the test with UACC-62 melanoma; 19.2% in the test on LOX IMVI melanoma. For the same compound, the growth in the test with SK-MEL-28 melanoma was 33.5%.

As for `COc1ccc(C2CC(c3cc(Cl)c(C)cc3OC)=NN2c2ccc(S(N)(=O)=O)cc2)cc1OC` (configuration not stated), the growth in the test with DU-145 prostate is 106%; in the test on MALME-3M melanoma, 101%; in the test with MDA-MB-231 breast it was 84.6%; with RXF 393 renal it was 77.7%; with SF-268 CNS it was 90.1%; with SF-295 CNS, 123%. The growth with SF-539 CNS is 103%; in the test on UACC-257 melanoma, 87.2%; with M14 melanoma, 81.8%; in the test with HCT-15 colon it was 75.9%; with HT29 colon, 78.7%; in the test on SNB-75 CNS, 83.6%. Further, the growth was 101% in the test with SNB-19 CNS; 78.4% in the test with U251 CNS; 52.3% with PC-3 prostate; 84.6% in the test with SK-MEL-5 melanoma; 65.1% in the test on UACC-62 melanoma; 77.9% in the test on LOX IMVI melanoma. Also, in the test with SK-MEL-28 melanoma, the growth is 108%.

Take `C=C1C(=O)O[C@H]2[C@H]1CC/C(COC(=O)c1ccc3ccccc3c1)=C\CC[C@@]1(C)O[C@@H]21`: the growth with DU-145 prostate is -81.1% (active); in the test on MALME-3M melanoma it was -75.8% (active); with MDA-MB-231 breast, -62.3% (active); in the test with RXF 393 renal, -91% (active); in the test on SF-268 CNS, -41% (active); with SF-295 CNS, 43.1%. In addition, the growth was -94.9% (active) in the test on SF-539 CNS; -24.6% (active) in the test with UACC-257 melanoma; -58.8% (active) in the test on M14 melanoma; -45.4% (active) with HCT-15 colon; -87.5% (active) in the test on HT29 colon; 25.1% in the test on SNB-75 CNS. Moreover, the growth with SNB-19 CNS was 11.6%; in the test with U251 CNS, -67.3% (active); in the test on PC-3 prostate it was -64% (active); in the test with SK-MEL-5 melanoma, -74.6% (active); in the test on UACC-62 melanoma it was -73% (active); in the test with LOX IMVI melanoma, -89.7% (active). In the test on SK-MEL-28 melanoma, the growth is -61.2% (active).
